Screening results deposited in PubChem by National Center for Advancing Translational Sciences (NCATS).
SARS PLP yeast: blocks SARS-CoV papain-like protease in a yeast assay; Potency, µM (doses to about 32.9 µM), for inactives: top-dose activity, positive = growth rescue, most hits filed as activators; actives 0.19% (n = 330,000); S. cerevisiae expressing SARS-CoV PLpro, growth rescue; further: potency means the concentration at half of the fitted maximal effect; 0% is about no effect; nearly all actives have a fitted effect of over 55% in size
NS1 inh: influenza NS1 inhibition; actives 0.4% (n = 270,000); AID 2326; Potency, µM (highest dose often 46.1 µM), without a hit: at the top dose activity, positive = more growth; further: potency means the concentration at half of the fitted maximal effect; actives are rising curves; nearly all actives have a fitted effect of over 50% in size
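Read-out: OD600 growth recovery of NS1-expressing budding yeast. Cells grown overnight at 30C in -URA glucose medium, washed, resuspended and diluted 1:100 in 2% galactose assay medium, pH 6.0. Same strain lacking NS1 served as positive control.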
Shiga toxin inh: Shiga toxin inhibition; Vero cells, Shiga toxin protein synthesis inhibition reporter; inhibition, % at 38.7 µM; actives 9.2% (n = 290,000); in the data active means inhibition mostly above about 28%, no sharp cut-off; inactive means mostly below about 43%; further: 0% is about no effect
CHX counter: counter-screen hit for Shiga toxin inhibitors, cycloheximide; cell reporter, cycloheximide protein synthesis inhibition counterscreen; max response, %; actives 12% (n = 300,000); AID 2314; in the data active means max response mostly above about 13%, no sharp cut-off; inactive means mostly below about 14%; further: read at 38.3 µM for the half of the compounds with a filed dose; 0% is about no effect
Pf growth 48h: P. falciparum growth inhibition at 48 hours (one generation); P. falciparum luciferase growth in erythrocytes, 48 h; Potency, µM (series often up to 28.7 µM), for inactives: top-dose activity change, negative = inhibition, most hits filed as inhibitors; actives 5.9% (n = 310,000); AID 504832; active means well fitted inhibition curve with a large enough effect; inconclusive means small, poorly fitted or top-dose-only effect, or another doubt; inactive means no such curve, though single readings can be large or run the other way; further: potency means the concentration at half of the fitted maximal effect; on the % scale 0 is the no-effect control and ±100 the full control effect
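In quantitative HTS format, infected erythrocytes bearing luciferase-reporter parasites were treated for a single generation at 37 C. Luminescence after adding detection reagent served as the growth measure.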
Pf growth 96h: P. falciparum growth inhibition at 96 hour, primary screen for plastid delayed-death inhibitors. actives 6.9% (n = 320,000). Potency, µM (series often up to 28.7 µM), for inactives: at the highest dose activity change, negative = inhibition, hits mostly inhibitors. P. falciparum luciferase reporter growth, 96 h; active means well fitted inhibition curve with a large enough effect; inconclusive means small, poorly fitted or top-dose-only effect, or another doubt; inactive means no such curve, though single readings can be large or run the other way; further: potency means the concentration at half of the fitted maximal effect; on the % scale 0 is the no-effect control and ±100 the full control effect
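Cell-based qHTS: luciferase-tagged P. falciparum in erythrocytes (2% hematocrit, 0.05% parasitemia final) incubated with compounds for 96 hours, 37 C, 5% CO2; luciferase detection reagent then added and luminescence measured.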
Numbers without * were called inactive; ? = inconclusive; . = no result given; [ ] = remark or other dose. In the library only some 21% were active in any assay of this set; here they are far more common. Unless noted, the call rests on the fitted dose curve.

SMILES	SARS PLP yeast	NS1 inh	Shiga toxin inh	CHX counter	Pf growth 48h	Pf growth 96h
CC(C)=CCN1CCN(Cc2cnc(N3CCCC3)s2)CC1CCO (configuration not stated)	0%	4%	-12	-2	-1%	-2%
COc1ccc(-c2csc(NC(=O)c3ccccc3NS(=O)(=O)c3ccc(F)c(F)c3)n2)cc1	-4%	0%	2	-3	1.9µM*	?
O=C(C[n+]1cccc2ccccc21)c1ccc(Cl)cc1	0%	6%	-2	1	.	18%
CC1(C)OC[C@@H]2O[C@H](n3cnc4c(N)nc(Cl)nc43)[C@@H](OS(C)(=O)=O)[C@@H]2O1	.	-8%	.	.	.	.
O=C(N[C@@H](Cc1ccccc1)C(=O)NC1CCCCC1)c1ccco1	13%	10%	23*	14	.	-30%
c1csc(-c2cnc3ccccc3n2)c1	1%	-17%	75*	29*	.	1%
Cn1c(=O)c2c(SCC(=O)N3CCCCC3)nc(-c3ccccc3F)nc2n(C)c1=O	7%	6%	-8	-3	5%	40%
CC(C)c1nn2c(=O)cc(COc3cccc(NC(=O)c4ccco4)c3)nc2s1	-6%	10%	-3	-1	16%	?
CCOC(=O)N1CCC2(CC1)C(C#N)=C(N)Oc1c2c(C)nn1-c1cccc(Cl)c1	-7%	6%	0	-3	9.3µM*	23%
Cc1sc2nc(C(C)Sc3n[nH]c(N)n3)[nH]c(=O)c2c1C (configuration not stated)	-5%	.	-5	-1	?	-40%
COC(=O)c1cc(C)sc1NC(=O)CN1CCN(C(=O)C2CCCO2)CC1 (configuration not stated)	3%	-8%	-26	-10	23%	21%
COc1cccc2c(=O)n(CC(=O)Nc3ccccc3)ccc12	2%	4%	11	7	24%	46%
COc1ccc(C(=O)NCCNc2nc3cc(C)c(C)cc3cc2C)cc1	13%	?	-8	-7	?	?
CCNS(=O)(=O)c1ccc(CCC(=O)N2CCN(c3ccccc3)CC2)cc1	-1%	6%	-10	-3	-16%	-27%
CCOC(=O)C1CCN(C(C(=O)NC2CCCC2)c2ccc(C)cc2)CC1 (configuration not stated)	-8%	2%	-20	1	.	10µM*
COc1ccc2oc(C(=O)Nc3nc4ccccc4[nH]3)c(C)c2c1	0%	-2%	70*	57*	21%	?
O=c1nc(-c2ccccc2)n(-c2ccccc2)[nH]1	1%	6%	-8	-2	10%	-13%
COc1ccc(NC(=O)c2cc(-c3ccccc3)nc3c2cnn3C(C)C)c(OC)c1	-2%	.	.	.	12µM*	?
O=C(Nc1ccc2nc(N3CCOCC3)sc2c1)c1ccccc1	2%	.	.	.	?	-1%
COCCSc1ccccc1C(=O)N1CCN(Cc2ccccc2)CC1	2%	-6%	-11	-2	0%	14%
COc1ccc(/C=C/C(=O)Nc2ccc(C)c(S(=O)(=O)N3CCOCC3)c2)cc1	4%	.	.	.	.	.
COc1ccccc1NC(=O)COC(=O)/C=C/c1ccc2c(c1)OCO2	0%	.	84*	52*	44%	2%
CN1CCN(c2ccc(S(=O)(=O)N3CCCCC3)cc2NC(=O)CCc2ccccc2)CC1	3%	.	.	.	9.3µM*	?
COc1cccc2cc(C(=O)Nc3cccnc3N3CCOCC3)c(=O)oc12	0%	-9%	8	0	18%	.
CCOC(=O)c1cnc(N2CCN(c3ccccc3)CC2)[nH]c1=O	0%	-2%	10	3	-17%	-24%
O=C(NC1CCCCCC1)C1CCCN(c2ncccn2)C1 (configuration not stated)	5%	1%	38	24*	?	0%
CC1CC(C)CN(C(=O)c2nn(C)c3c2CSc2ccccc2-3)C1 (configuration not stated)	-9%	-43%	5	0	?	5.9µM*
COc1ccc(CCC(=O)NCCOc2ccc(Cl)cc2)cc1	-1%	-33%	40	32*	0%	19%
